Measured values as given in the supplement of paper PMC10849652.
The full data set covers some 7,900 targets. This sample favours those with a hit. About 0.6% of all pairs of compound and target were hits. Unmarked numbers belong to inactive results.

What was measured:
Test in all cases: log2 fold change, soluble protein after heating vs DMSO (PISA); higher = thermal stabilisation; K562 cells, 10 uM, 30 min; active = over 0.2 and 3.5 SD of the protein, either way, in both replicates (recomputed)
ZEB2 = ZEB2 (UniProt O60315)
Method in brief: (§1)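 K562 cells at 2×10^6 cells/mL were given 10 μM compound for 30 min. Aliquots then went through 3 min of heating across 48°C-58°C, were pooled, and were extracted in PBS with 0.5% NP-40 at 4°C, and the supernatant after 21,000xg for 90 min was quantified by TMTpro 16plex LC-MS/MS with channel sums equalised. Thermal stability relative to control samples, from duplicates, is given as log2 fold change.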

ZER1 = ZER1 (UniProt Q7Z7L7)
Method in brief: as §1

ZFAND5 = ZFAND5 (UniProt O76080)
ZFAND5, sequence (O76080 whole entry, looked up): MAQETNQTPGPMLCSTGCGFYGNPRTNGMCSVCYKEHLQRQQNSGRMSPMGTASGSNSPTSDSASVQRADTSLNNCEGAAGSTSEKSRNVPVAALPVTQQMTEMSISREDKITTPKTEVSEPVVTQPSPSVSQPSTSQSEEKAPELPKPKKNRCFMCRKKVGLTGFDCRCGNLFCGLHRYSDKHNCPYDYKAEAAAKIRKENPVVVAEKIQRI
Method in brief: as §1

ZFAND6 = ZFAND6 (UniProt Q6FIF0)
Method in brief: as §1

ZFP91 = ZFP91 (UniProt Q96JP5)
Method in brief: as §1

ZFPL1 = ZFPL1 (UniProt O95159)
Method in brief: as §1

ZMAT2 = ZMAT2 (UniProt Q96NC0)
ZMAT2, sequence (Q96NC0 whole entry, looked up): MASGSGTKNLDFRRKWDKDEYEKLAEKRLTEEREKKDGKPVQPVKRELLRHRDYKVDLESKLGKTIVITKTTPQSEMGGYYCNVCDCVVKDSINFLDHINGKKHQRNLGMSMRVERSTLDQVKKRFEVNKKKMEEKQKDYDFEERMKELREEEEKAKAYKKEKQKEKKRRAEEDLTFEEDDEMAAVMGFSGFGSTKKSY
Method in brief: as §1

ZMYM1 = ZMYM1 (UniProt Q5SVZ6)
ZMYM1, sequence (Q5SVZ6 whole entry, looked up): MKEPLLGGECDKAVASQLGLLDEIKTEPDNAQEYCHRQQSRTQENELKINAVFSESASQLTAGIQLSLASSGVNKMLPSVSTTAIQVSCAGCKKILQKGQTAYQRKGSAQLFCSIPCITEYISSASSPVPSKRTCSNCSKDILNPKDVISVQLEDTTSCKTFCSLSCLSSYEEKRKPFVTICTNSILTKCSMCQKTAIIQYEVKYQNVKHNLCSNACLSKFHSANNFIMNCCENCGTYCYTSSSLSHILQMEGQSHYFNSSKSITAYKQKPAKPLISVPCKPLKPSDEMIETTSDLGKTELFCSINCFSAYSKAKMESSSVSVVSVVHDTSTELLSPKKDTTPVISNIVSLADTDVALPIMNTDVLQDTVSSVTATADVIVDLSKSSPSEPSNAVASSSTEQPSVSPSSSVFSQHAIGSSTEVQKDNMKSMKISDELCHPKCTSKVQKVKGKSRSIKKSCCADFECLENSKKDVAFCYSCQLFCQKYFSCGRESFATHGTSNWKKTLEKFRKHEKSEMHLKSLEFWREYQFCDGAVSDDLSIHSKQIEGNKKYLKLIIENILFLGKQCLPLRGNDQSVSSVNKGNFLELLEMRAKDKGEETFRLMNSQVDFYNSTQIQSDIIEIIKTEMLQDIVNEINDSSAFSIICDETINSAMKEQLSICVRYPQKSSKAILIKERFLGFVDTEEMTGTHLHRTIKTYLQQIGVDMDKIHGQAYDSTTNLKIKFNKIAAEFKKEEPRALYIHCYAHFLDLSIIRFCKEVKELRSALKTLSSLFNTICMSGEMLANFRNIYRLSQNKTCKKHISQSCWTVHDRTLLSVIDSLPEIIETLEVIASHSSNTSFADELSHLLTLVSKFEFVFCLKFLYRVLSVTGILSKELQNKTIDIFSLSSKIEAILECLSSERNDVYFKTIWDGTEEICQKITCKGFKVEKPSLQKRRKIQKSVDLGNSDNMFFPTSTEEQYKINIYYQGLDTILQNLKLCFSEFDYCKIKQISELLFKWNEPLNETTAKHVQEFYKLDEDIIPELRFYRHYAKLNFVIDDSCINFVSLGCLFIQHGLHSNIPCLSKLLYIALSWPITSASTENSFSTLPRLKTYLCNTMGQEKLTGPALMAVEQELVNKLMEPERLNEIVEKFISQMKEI
Method in brief: as §1

ZMYM3 = ZMYM3 (UniProt Q14202)
ZMYM3, sequence (Q14202 whole entry, looked up): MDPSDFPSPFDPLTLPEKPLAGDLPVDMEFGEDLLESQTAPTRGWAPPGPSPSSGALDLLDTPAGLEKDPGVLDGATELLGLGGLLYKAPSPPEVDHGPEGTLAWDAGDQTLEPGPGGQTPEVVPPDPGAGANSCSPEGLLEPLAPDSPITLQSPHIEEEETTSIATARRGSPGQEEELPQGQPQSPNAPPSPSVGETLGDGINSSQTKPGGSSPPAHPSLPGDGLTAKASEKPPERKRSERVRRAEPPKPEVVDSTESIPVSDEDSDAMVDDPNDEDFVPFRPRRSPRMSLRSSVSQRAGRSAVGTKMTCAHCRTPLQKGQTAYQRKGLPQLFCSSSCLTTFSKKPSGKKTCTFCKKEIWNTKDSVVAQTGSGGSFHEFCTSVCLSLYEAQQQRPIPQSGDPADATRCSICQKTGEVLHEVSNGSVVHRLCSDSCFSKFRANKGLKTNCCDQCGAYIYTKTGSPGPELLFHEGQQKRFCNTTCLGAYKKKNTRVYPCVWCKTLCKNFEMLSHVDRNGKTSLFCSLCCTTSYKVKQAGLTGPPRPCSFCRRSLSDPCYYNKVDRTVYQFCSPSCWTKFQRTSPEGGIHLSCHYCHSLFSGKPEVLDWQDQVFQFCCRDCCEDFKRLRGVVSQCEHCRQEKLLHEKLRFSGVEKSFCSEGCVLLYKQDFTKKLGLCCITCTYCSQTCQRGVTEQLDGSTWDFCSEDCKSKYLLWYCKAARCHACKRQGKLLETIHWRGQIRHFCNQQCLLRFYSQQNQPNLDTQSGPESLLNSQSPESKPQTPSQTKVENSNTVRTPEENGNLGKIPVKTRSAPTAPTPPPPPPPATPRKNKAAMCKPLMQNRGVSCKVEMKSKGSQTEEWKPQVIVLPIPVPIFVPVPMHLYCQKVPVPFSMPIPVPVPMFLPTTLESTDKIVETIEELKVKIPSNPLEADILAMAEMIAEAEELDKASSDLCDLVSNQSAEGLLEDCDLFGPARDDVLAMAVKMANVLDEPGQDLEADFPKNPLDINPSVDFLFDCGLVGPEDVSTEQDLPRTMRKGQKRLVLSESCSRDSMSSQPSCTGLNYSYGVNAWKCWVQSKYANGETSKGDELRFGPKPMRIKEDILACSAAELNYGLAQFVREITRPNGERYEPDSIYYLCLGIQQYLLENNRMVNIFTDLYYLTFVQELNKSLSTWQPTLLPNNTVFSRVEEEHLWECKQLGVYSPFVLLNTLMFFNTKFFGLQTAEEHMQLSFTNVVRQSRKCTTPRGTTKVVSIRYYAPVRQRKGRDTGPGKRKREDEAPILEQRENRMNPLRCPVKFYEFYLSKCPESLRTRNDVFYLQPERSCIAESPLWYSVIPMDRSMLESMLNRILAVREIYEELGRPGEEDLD
Method in brief: as §1

ZNF143 = ZNF143 (UniProt P52747)
Method in brief: as §1

ZNF217 = ZNF217 (UniProt O75362)
Method in brief: as §1

ZNF239 = ZNF239 (UniProt Q16600)
ZNF239, sequence (Q16600 whole entry, looked up): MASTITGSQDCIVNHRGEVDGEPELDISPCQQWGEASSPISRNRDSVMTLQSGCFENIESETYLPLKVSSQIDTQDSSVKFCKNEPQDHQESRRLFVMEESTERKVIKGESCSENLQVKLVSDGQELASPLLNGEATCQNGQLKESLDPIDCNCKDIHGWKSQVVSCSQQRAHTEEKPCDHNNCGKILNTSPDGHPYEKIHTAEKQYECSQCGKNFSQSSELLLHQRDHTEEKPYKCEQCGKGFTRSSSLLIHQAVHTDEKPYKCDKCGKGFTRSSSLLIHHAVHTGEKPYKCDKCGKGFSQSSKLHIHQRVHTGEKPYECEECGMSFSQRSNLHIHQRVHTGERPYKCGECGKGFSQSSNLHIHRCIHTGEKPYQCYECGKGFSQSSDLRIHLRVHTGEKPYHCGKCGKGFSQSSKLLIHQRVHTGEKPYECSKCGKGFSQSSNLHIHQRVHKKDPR
Method in brief: as §1

ZNF277 = ZNF277 (UniProt Q9NRM2)
Method in brief: as §1

ZNF511 isoform 1 = ZNF511 isoform 1 (UniProt Q8NB15)
ZNF511 isoform 1, sequence (Q8NB15 whole entry, looked up, canonical isoform): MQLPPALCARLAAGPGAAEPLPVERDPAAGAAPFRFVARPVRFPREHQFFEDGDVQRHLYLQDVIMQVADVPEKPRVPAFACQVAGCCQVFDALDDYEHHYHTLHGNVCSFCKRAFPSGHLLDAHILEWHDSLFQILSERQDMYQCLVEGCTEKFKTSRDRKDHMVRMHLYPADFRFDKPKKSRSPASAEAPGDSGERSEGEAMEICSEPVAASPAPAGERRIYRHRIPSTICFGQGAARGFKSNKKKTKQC
Method in brief: as §1

ZNF579 = ZNF579 (UniProt Q8NAF0)
Method in brief: as §1

ZNF609 = ZNF609 (UniProt O15014)
ZNF609, sequence (O15014 whole entry, looked up): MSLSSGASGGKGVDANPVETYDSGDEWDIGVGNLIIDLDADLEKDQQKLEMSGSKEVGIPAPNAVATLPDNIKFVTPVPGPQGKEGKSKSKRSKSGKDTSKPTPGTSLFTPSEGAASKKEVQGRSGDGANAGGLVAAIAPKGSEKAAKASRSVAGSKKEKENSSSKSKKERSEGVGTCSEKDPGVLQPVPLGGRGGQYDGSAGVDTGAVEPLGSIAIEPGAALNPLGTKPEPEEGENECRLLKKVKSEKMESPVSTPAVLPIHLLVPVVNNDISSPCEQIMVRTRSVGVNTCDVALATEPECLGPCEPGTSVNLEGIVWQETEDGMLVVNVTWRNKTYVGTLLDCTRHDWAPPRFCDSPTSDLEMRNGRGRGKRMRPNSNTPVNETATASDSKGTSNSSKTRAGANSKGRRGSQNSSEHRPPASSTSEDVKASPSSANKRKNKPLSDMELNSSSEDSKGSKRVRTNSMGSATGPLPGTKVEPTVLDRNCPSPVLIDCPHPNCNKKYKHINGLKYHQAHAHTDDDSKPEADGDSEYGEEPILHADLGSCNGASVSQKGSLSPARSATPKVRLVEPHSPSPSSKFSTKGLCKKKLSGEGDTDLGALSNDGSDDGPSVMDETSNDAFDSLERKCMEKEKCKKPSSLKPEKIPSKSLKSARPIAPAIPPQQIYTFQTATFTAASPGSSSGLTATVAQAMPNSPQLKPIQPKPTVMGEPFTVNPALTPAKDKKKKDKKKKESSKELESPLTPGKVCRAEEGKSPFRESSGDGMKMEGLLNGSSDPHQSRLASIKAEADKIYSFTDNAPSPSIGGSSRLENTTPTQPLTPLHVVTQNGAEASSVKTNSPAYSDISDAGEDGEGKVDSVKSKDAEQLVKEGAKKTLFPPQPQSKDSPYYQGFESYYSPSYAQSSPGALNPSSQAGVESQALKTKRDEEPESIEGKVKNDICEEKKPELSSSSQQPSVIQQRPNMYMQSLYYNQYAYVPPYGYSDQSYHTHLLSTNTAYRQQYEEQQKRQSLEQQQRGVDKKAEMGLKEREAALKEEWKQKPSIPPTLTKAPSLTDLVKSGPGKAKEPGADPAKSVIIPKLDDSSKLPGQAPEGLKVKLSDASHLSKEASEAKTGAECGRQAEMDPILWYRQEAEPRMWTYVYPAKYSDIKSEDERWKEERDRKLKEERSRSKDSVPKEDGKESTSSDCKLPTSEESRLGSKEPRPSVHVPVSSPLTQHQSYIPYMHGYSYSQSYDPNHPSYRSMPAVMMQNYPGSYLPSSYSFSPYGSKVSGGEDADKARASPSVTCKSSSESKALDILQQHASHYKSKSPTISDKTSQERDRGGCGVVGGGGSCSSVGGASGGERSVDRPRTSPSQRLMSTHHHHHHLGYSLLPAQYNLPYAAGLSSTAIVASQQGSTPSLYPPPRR
Method in brief: as §1

ZNF622 = ZNF622 (UniProt Q969S3)
Method in brief: as §1

ZRANB2 = ZRANB2 (UniProt O95218)
Method in brief: as §1

ZNF512 = ZNF512 (UniProt Q96ME7)
Method in brief: as §1

ZNF580 = ZNF580 (UniProt Q9UK33)
Method in brief: as §1

| Compound | log2 fold change (ZEB2) | log2 fold change (ZER1) | log2 fold change (ZFAND5) | log2 fold change (ZFAND6) | log2 fold change (ZFP91) | log2 fold change (ZFPL1) | log2 fold change (ZMAT2) | log2 fold change (ZMYM1) | log2 fold change (ZMYM3) | log2 fold change (ZNF143) | log2 fold change (ZNF217) | log2 fold change (ZNF239) | log2 fold change (ZNF277) | log2 fold change (ZNF511 isoform 1) | log2 fold change (ZNF579) | log2 fold change (ZNF609) | log2 fold change (ZNF622) | log2 fold change (ZRANB2) | log2 fold change (ZNF512) | log2 fold change (ZNF580) |
| --- | --- | --- | --- | --- | --- | --- | --- | --- | --- | --- | --- | --- | --- | --- | --- | --- | --- | --- | --- | --- |
| C=CC(=O)N1CCC[C@@H](n2nc(-c3ccc(Oc4ccccc4)cc3)c3c(N)ncnc32)C1 [ibrutinib] | 0.029 | 0.001 | 0.03 | 0.006 | 0 | 0.087 | 0.025 | 0.066 | 0.03 | 0.01 | -0.028 | 0.165 | -0.028 | 0.047 | -0.024 | -0.024 | -0.003 | 0.013 |  |  |
| CN(CCOc1ccc(C[C@@H]2SC(=O)NC2=O)cc1)c1ccccn1 (racemic) [rosiglitazone] | 0.078 | 0.103 | -0.001 | -0.015 | -0.101 | -0.03 | -0.019 | 0.029 | 0.001 | -0.037 | 0.047 | 0.17 | 0.011 | 0.085 | -0.021 | 0.027 | 0.027 | -0.055 |  |  |
| CC(C)c1cnn2c(NCc3ccccc3)cc(NCCCCCCN)nc12 | -0.187 | -0.072 | 0.072 | 0.075 | 0.007 | 0.146 | 0.138 | 0.09 | 0.04 | -0.158 | -0.034 | 0.149 | -0.3 |  | 0.054 | -0.042 | -0.011 | 0.014 | 0.321 |  |
| CC(C)(C)Cn1c(N)nc2ccc(-c3[nH]c(C(C)(C)C)nc3-c3ccc(F)cc3)nc21 [ralimetinib] | -0.075 | 0.089 | 0.024 | -0.048 | -0.033 | 0.152 | -0.024 | 0.078 | -0.07 | 0.112 | -0.012 | -0.07 | 0.116 | 0.074 | 0.032 | -0.053 | -0.019 | -0.014 |  |  |
| NCC(=O)Nc1ccc(-n2nc(C(F)(F)F)cc2-c2ccc3c(ccc4ccccc43)c2)cc1 | -0.343 | 0.03 | 0.103 | 0.061 | 0.036 | 0.027 | 0.016 | 0.336 | 0.073 | -0.047 | -0.081 | -0.027 | -0.148 | -0.005 | 0.085 | -0.076 | -0.016 | 0.067 |  | -0.038 |
| CCn1c(C(=O)N(C2CC2)C2CC2)cc2c3c(ncn3C)c(Nc3cc(C)n(C)n3)nc21 | -0.041 | 0.045 | 0.063 | 0.046 | -0.028 | 0.042 | 0.022 | -0.079 | -0.029 | 0.075 | -0.034 | 0.004 | -0.188 |  | 0.002 | 0.007 | 0.005 | 0.014 | 0.128 |  |
| O=C(Nc1nc2ccccc2n1CCN1CCOCC1)c1cccc([N+](=O)[O-])c1 [IRAK-1-4 Inhibitor I] | 0.02 | 0.025 | 0.057 | 0.032 | -0.134 | 0.021 | 0.11 | 0.006 | 0.057 | 0.108 | 0.052 | 0.154 | -0.346 |  | -0.096 | -0.031 | 0.004 | -0.008 |  | 0.051 |
| Cc1ccc(Sc2cncc3sc(C(N)=O)cc23)cc1 | -0.012 | -0.085 | -0.047 | -0.01 | -0.025 | 0.008 | 0.113 | 0.061 | -0.07 | -0.042 | -0.107 | 0.019 | -0.032 | 0.018 | -0.07 | -0.045 | -0.022 | -0.04 |  | 0.16 |
| Cc1cc(SCc2sc(-c3ccc(C(F)(F)F)cc3)nc2C)ccc1OCC(=O)O | 0.089 | 0.055 | -0.079 | -0.038 | 0.042 | 0.025 | -0.048 | 0.032 | -0.011 | 0.028 | 0.112 | -0.172 | 0.152 |  | -0.009 | -0.134 | -0.009 | -0.086 |  | -0.301 |
| Cc1nc(Nc2ncc(C(=O)Nc3c(C)cccc3Cl)s2)cc(N2CCN(CCO)CC2)n1 [dasatinib] | -0.226 | -0.033 | 0.082 | 0.03 | 0.009 | 0.04 | 0.042 | -0.045 | 0.047 | -0.007 | -0.136 | -0.074 | 0.019 |  | -0.148 | 0 | 0.012 | 0.078 |  | -0.085 |
| COc1ccc(Cn2ccc3ccc(C(=O)NO)cc32)cc1 | -0.078 | -0.236 | -0.032 | 0.066 | -0.076 | 0.074 | 0.378 (active) | -0.056 | 0 | -0.035 | -0.024 | -0.178 | -0.073 |  | 0.056 | -0.034 | -0.033 | -0.022 |  | -0.134 |
| C#Cc1cccc(Nc2ncnc3cc(OCCOC)c(OCCOC)cc23)c1 [erlotinib] | 0.101 | 0.086 | -0.028 | 0.024 | -0.004 | -0.022 | -0.017 | 0.14 | 0.042 | 0.021 | 0.001 | -0.098 | 0.097 |  | -0.056 | 0.03 | 0.056 | 0.005 | -0.048 |  |
| O=C1NC(=O)/C(=C\c2ccc3nccnc3c2)S1 | -0.177 | 0.031 | -0.017 | 0.007 | 0.051 | 0.021 | -0.015 | 0.005 | 0.079 | 0.045 | 0.007 | 0.065 | -0.108 | 0.017 | -0.07 | -0.006 | -0.004 | 0.051 |  |  |
| NC(=O)c1ccc2nc(-c3ccc(Oc4ccc(Cl)cc4)cc3)[nH]c2c1 | 0.029 | -0.311 | -0.013 | 0.003 | 0.017 | 0.055 | 0.019 | -0.135 | -0.02 | 0.039 | 0.015 | 0.248 | -0.104 |  | 0.042 | 0.029 | 0.007 | -0.015 | -0.014 |  |
| Cc1ccc(NC(=O)c2ccc(CN3CC[C@H](N(C)C)C3)c(C(F)(F)F)c2)cc1Nc1nccc(-c2cncnc2)n1 [bafetinib] | -0.017 | -0.055 | -0.022 | -0.013 | 0.191 | -0.022 | -0.053 | -0.028 | -0.061 | -0.089 | -0.057 | -0.452 | 0.246 | -0.098 | 0.107 | -0.233 | 0.021 | -0.014 |  |  |
